Consider nine sequences from article PMC7862700, “An all-to-all approach to the identification of sequence-specific readers for epigenetic DNA modifications on cytosine”.

Common to all, as to assay: DAPPL (digital affinity profiling via proximity ligation, sequencing); 10 mM Tris-HCl pH 7.5, 50 mM NaCl, 1 mM DTT, 4% glycerol, room temperature, 30 min; GST-TFs on glutathione beads, 16-mer random dsDNA library, 0.1% formaldehyde crosslink after washing; high values mean tight binding
Holding throughout (details): protein: recombinant; tags: N-terminal GST; dsDNA, one strand shown

In one test the target is T1, ERF (Homo sapiens, UniProt P50548 1-548).
T1 sequence: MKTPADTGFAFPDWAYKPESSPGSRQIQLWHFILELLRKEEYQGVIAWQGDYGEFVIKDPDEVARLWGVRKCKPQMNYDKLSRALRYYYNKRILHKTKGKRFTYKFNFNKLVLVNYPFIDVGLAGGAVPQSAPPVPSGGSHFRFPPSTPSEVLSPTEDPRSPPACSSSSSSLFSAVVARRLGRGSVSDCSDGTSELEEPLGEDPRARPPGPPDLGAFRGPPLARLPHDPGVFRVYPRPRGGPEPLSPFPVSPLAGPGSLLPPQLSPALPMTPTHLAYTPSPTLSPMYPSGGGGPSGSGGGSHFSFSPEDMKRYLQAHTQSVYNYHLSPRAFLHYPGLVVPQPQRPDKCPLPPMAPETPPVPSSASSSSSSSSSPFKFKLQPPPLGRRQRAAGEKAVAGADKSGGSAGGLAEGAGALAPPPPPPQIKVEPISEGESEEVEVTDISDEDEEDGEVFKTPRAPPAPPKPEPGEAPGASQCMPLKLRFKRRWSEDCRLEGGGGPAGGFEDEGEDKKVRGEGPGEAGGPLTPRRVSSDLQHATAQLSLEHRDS
The gist of the method:
(§1)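 Binding signal is given per hexamer as its read frequency for a factor divided by its frequency in the tag-only sample. GST-fused human transcription factors were expressed in yeast, captured on glutathione beads, barcoded with DNA and pooled with that sample, then incubated with 200 nmole of a 16-mer random double-stranded DNA library in Tris/NaCl/DTT/glycerol buffer for 30 min at room temperature. The pools were then washed, crosslinked, proximity-ligated, amplified by PCR and sequenced on an Illumina NextSeq500.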

A further test has as its target T2, ETV3L (Homo sapiens, UniProt Q6ZN32 1-361).
T2 sequence: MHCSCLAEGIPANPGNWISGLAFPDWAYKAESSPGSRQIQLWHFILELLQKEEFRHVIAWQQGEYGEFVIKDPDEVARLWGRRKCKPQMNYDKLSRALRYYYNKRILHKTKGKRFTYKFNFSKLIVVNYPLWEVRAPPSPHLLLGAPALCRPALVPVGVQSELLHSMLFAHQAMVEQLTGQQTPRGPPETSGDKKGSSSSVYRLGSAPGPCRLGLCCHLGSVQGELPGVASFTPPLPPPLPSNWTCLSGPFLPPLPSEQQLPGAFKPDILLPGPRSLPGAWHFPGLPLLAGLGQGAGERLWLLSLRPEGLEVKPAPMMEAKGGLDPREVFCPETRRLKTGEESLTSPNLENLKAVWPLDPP
The gist of the method:
as §1

The next test has as its target T3, ETS2 (Homo sapiens, UniProt P15036 1-469).
T3 sequence: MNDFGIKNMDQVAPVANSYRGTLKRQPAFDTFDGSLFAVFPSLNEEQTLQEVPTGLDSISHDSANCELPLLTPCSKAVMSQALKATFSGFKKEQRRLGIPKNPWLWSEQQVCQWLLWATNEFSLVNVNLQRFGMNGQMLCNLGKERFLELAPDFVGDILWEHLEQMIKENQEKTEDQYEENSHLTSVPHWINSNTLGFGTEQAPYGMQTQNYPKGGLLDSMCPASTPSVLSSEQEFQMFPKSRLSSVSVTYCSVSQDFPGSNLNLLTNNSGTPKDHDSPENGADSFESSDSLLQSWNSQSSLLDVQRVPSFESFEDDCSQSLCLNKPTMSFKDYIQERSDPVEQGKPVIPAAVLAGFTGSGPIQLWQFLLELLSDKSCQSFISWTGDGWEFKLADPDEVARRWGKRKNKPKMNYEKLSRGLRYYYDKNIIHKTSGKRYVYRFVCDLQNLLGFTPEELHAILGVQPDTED
The gist of the method:
as §1

For the next test, the target named is T4, SPDEF (Homo sapiens, UniProt O95238 1-335).
T4 sequence: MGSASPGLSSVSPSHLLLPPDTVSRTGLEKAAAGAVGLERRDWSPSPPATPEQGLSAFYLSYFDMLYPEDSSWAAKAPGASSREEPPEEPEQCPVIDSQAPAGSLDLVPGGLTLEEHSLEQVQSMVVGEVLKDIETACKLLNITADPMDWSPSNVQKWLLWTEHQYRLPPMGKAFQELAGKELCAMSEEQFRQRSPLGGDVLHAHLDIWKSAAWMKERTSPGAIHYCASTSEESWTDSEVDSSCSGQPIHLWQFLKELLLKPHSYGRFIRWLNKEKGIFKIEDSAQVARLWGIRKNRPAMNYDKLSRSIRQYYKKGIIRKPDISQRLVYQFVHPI
The gist of the method: as §1

A further test has as its target T5, ETV7 (Homo sapiens, UniProt Q9Y603 1-341).
T5 sequence: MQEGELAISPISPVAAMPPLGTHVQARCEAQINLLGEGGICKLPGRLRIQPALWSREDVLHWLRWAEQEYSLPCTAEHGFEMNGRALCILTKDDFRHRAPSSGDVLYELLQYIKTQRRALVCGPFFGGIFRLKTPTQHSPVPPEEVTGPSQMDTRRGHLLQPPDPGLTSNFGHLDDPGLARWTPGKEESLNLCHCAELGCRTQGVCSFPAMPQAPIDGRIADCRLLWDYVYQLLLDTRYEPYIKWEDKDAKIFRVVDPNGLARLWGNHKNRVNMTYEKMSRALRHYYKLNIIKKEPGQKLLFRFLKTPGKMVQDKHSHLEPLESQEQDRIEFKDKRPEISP
The gist of the method: as §1

In another test the target is T6, ELF5 (Homo sapiens, UniProt Q9UKW6-2 1-255).
T6 sequence: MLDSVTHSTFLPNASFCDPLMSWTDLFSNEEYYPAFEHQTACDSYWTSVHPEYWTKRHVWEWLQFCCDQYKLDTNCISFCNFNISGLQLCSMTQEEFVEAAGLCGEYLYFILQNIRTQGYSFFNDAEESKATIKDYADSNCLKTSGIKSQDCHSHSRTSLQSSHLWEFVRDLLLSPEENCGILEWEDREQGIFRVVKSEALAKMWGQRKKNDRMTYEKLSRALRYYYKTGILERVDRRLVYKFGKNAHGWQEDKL
The gist of the method: as §1

The next test deals with T7, ETV3 (Homo sapiens, UniProt P41162-2 1-143).
T7 sequence: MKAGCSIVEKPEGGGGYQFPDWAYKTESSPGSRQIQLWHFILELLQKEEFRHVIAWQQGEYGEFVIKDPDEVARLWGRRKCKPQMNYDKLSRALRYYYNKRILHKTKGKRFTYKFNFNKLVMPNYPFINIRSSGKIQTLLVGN
The gist of the method:
as §1

A further test deals with ETV6 (Homo sapiens, UniProt P41212 1-452). The gist of the method: as §1
Chain of ETV6 (P41212 whole entry): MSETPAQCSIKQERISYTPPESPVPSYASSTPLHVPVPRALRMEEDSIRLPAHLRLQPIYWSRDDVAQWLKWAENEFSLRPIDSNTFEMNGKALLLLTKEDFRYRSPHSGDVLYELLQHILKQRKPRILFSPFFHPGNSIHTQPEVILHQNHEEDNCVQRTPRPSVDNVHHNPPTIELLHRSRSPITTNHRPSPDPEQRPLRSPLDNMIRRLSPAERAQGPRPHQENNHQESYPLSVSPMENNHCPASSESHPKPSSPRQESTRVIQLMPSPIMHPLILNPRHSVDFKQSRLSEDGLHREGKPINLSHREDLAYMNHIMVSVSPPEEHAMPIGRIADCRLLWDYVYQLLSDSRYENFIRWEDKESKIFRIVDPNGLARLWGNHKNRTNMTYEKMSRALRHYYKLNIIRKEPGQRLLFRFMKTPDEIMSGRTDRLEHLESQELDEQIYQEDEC

Turning to TCTAGT, the binding signal was 1.25 fold enrichment (6-mer frequency, TF over GST control) with ERF; 1.05 fold enrichment (6-mer frequency, TF over GST control) with ETV3L; 1.17 fold enrichment (6-mer frequency, TF over GST control) with ETS2; 1.06 fold enrichment (6-mer frequency, TF over GST control) in the test with SPDEF; 1.1 fold enrichment (6-mer frequency, TF over GST control) in the test with ETV7; 1.04 fold enrichment (6-mer frequency, TF over GST control) with ELF5. The binding signal is 1.08 fold enrichment (6-mer frequency, TF over GST control) with ETV3 and 1.12 fold enrichment (6-mer frequency, TF over GST control) in the test with ETV6.

Take AAAAAT: the binding signal is 1.35 fold enrichment (6-mer frequency, TF over GST control) with ERF; 1.34 fold enrichment (6-mer frequency, TF over GST control) with ETV3L; 1.3 fold enrichment (6-mer frequency, TF over GST control) with ETS2; 1.21 fold enrichment (6-mer frequency, TF over GST control) with SPDEF; 1.34 fold enrichment (6-mer frequency, TF over GST control) with ETV7; 1.3 fold enrichment (6-mer frequency, TF over GST control) in the test with ELF5. Further, the binding signal with ETV3 was 1.29 fold enrichment (6-mer frequency, TF over GST control); with ETV6, 1.35 fold enrichment (6-mer frequency, TF over GST control).

For ATTTTA, the binding signal was 1.27 fold enrichment (6-mer frequency, TF over GST control) in the test with ERF; 1.43 fold enrichment (6-mer frequency, TF over GST control) with ETV3L; 1.33 fold enrichment (6-mer frequency, TF over GST control) with ETS2; 1.23 fold enrichment (6-mer frequency, TF over GST control) with SPDEF; 1.37 fold enrichment (6-mer frequency, TF over GST control) in the test with ETV7; 1.2 fold enrichment (6-mer frequency, TF over GST control) with ELF5. For the same sequence, the binding signal is 1.26 fold enrichment (6-mer frequency, TF over GST control) with ETV3 and 1.26 fold enrichment (6-mer frequency, TF over GST control) in the test with ETV6.

With GATGTA, the binding signal is 1.18 fold enrichment (6-mer frequency, TF over GST control) with ERF; 1.39 fold enrichment (6-mer frequency, TF over GST control) with ETV3L; 1.49 fold enrichment (6-mer frequency, TF over GST control) in the test with ETS2; 2 fold enrichment (6-mer frequency, TF over GST control) with SPDEF; 1.43 fold enrichment (6-mer frequency, TF over GST control) in the test with ETV7; 1.38 fold enrichment (6-mer frequency, TF over GST control) with ELF5. For the same sequence, the binding signal with ETV3 was 1.39 fold enrichment (6-mer frequency, TF over GST control); in the test with ETV6, 1.35 fold enrichment (6-mer frequency, TF over GST control).

On to CCGTTC, for which the binding signal is 1.61 fold enrichment (6-mer frequency, TF over GST control) with ERF; 1.44 fold enrichment (6-mer frequency, TF over GST control) in the test with ETV3L; 1.36 fold enrichment (6-mer frequency, TF over GST control) with ETS2; 1.41 fold enrichment (6-mer frequency, TF over GST control) with SPDEF; 1.32 fold enrichment (6-mer frequency, TF over GST control) with ETV7; 1.56 fold enrichment (6-mer frequency, TF over GST control) with ELF5. Also, the binding signal with ETV3 was 1.38 fold enrichment (6-mer frequency, TF over GST control); in the test with ETV6, 1.37 fold enrichment (6-mer frequency, TF over GST control).

In the case of TCTAAG, the binding signal in the test with ERF was 1.25 fold enrichment (6-mer frequency, TF over GST control); in the test with ETV3L it was 1.17 fold enrichment (6-mer frequency, TF over GST control); with ETS2, 1.23 fold enrichment (6-mer frequency, TF over GST control); with SPDEF it was 1.1 fold enrichment (6-mer frequency, TF over GST control); with ETV7, 1.29 fold enrichment (6-mer frequency, TF over GST control); in the test with ELF5, 1.23 fold enrichment (6-mer frequency, TF over GST control). The binding signal is 1.24 fold enrichment (6-mer frequency, TF over GST control) with ETV3 and 1.17 fold enrichment (6-mer frequency, TF over GST control) with ETV6.

Regarding ATTTCG, the binding signal with ERF is 1.2 fold enrichment (6-mer frequency, TF over GST control); with ETV3L, 1.31 fold enrichment (6-mer frequency, TF over GST control); with ETS2 it was 1.3 fold enrichment (6-mer frequency, TF over GST control); with SPDEF, 1.27 fold enrichment (6-mer frequency, TF over GST control); in the test with ETV7, 1.26 fold enrichment (6-mer frequency, TF over GST control); with ELF5 it was 1.27 fold enrichment (6-mer frequency, TF over GST control). The binding signal with ETV3 was 1.27 fold enrichment (6-mer frequency, TF over GST control); with ETV6, 1.35 fold enrichment (6-mer frequency, TF over GST control).

On to ATTTAT, for which the binding signal with ERF is 1.51 fold enrichment (6-mer frequency, TF over GST control); in the test with ETV3L, 1.54 fold enrichment (6-mer frequency, TF over GST control); with ETS2, 1.47 fold enrichment (6-mer frequency, TF over GST control); with SPDEF, 1.4 fold enrichment (6-mer frequency, TF over GST control); in the test with ETV7, 1.48 fold enrichment (6-mer frequency, TF over GST control); with ELF5, 1.39 fold enrichment (6-mer frequency, TF over GST control). Besides, the binding signal with ETV3 was 1.41 fold enrichment (6-mer frequency, TF over GST control); in the test with ETV6, 1.4 fold enrichment (6-mer frequency, TF over GST control).

Consider TTCAAT, for which the binding signal in the test with ERF was 1.32 fold enrichment (6-mer frequency, TF over GST control); with ETV3L it was 1.47 fold enrichment (6-mer frequency, TF over GST control); with ETS2, 1.42 fold enrichment (6-mer frequency, TF over GST control); with SPDEF, 1.32 fold enrichment (6-mer frequency, TF over GST control); in the test with ETV7 it was 1.3 fold enrichment (6-mer frequency, TF over GST control); with ELF5 it was 1.26 fold enrichment (6-mer frequency, TF over GST control). Also, the binding signal with ETV3 is 1.37 fold enrichment (6-mer frequency, TF over GST control); with ETV6, 1.35 fold enrichment (6-mer frequency, TF over GST control).
